# SARS PLP yeast = inhibitors of SARS-CoV papain-like protease in yeast | S. cerevisiae expressing SARS-CoV PLpro, growth rescue | Potency, µM (doses to about 32.9 µM), for the others: top-dose activity, positive = growth rescue, hits mostly activators | actives 0.19% (n = 330,000); calls by dose curve; further: 0% is about no effect; nearly all actives have a fitted effect of over 55% in size
# Tb PYK inh = inhibitors of Trypanosoma brucei pyruvate kinase | actives 0.12% (n = 410,000) | Potency, µM (top dose mostly 76.8 µM), without a hit: at the top dose activity, negative = inhibition, hits mostly inhibitors | AID 624173 | Q57TT1 | TbPYK enzyme, Kinase-Glo Plus ATP luminescence, 45 min; further: on the % scale 0 is the no-effect control and ±100 the full control effect; nearly all actives have a fitted effect of over 50% in size
#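 Glycolytic pyruvate kinase of T. brucei was incubated with substrate, test compound and 130 uM ADP for 45 minutes at room temperature. Luminescent Kinase-Glo Plus signal was measured after 10 minutes.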
# AMA1-RON2 inh = disrupts binding of P. falciparum AMA1 to RON2; AID 720542; Potency, µM (doses to about 58.2 µM), without a hit: top-dose activity change, negative = inhibition, hits mostly inhibitors; actives 0.2% (n = 360,000); AlphaScreen AMA1-biotinylated RON2 peptide binding;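 further: 0% = vehicle wells and -100% = peptide control; nearly all actives have a fitted effect of over 45% in size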
#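 AMA1 (3D7) with his tag at 25 nM final met compounds first, then biotinylated RON2 peptide at 25 nM; detection used donor plus acceptor beads, 10 µg/mL apiece, read by AlphaScreen after 30 min at room temperature.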
# RE007 growth inh = less growth of the S. pombe RE007 Vpr strain. Potency, µM (series often up to 92.2 µM), for the others: top-dose activity change, negative = less growth, actives largely listed as inhibitors. S. pombe RE007 Vpr strain, BacTiter-Glo ATP luminescence, 24 h. AID 651644. actives 0.21% (n = 360,000); active means well fitted falling curve with a large enough effect; inconclusive means small, poorly fitted or top-dose-only effect; inactive means no such curve, though single readings can be large or run the other way; further: on the % scale 0 is the no-effect control and ±100 the full control effect; nearly all actives have a fitted effect of over 50% in size
#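 Fission yeast strain RE007, carrying one chromosomally integrated HIV-1 vpr copy, was seeded at OD 0.01 in PMG+AL medium with 23 nL pinned compound. After 24 h at 30 °C and 99% humidity, viability was read by BacTiter-Glo luminescence.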
# LmPK inhibitor = blocks Leishmania mexicana pyruvate kinase activity | Q27686 | purified LmPK, Kinase-Glo ATP luminescence, 1 h | Potency, µM (series often up to 57.5 µM), for the others: top-dose activity change, negative = inhibition, most hits filed as inhibitors | actives 0.37% (n = 290,000); further: on the % scale 0 is the no-effect control and ±100 the full control effect
# Target sequence (Q27686 whole entry, looked up): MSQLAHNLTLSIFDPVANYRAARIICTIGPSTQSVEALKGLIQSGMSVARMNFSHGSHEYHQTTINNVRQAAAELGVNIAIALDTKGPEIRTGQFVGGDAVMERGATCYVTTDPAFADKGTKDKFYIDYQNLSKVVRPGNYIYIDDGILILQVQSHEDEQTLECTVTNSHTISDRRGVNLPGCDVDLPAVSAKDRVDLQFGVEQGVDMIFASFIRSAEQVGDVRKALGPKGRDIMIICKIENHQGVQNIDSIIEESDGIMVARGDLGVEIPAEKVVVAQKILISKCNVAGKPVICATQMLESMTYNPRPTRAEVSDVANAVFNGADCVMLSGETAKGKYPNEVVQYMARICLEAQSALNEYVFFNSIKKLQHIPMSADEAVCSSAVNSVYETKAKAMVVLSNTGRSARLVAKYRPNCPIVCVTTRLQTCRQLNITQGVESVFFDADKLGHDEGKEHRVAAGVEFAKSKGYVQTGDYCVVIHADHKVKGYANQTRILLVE
#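 ATP generated from ADP (0.1 mM) and PEP (0.5 mM) by 0.1 nM LmPK over 1 h at room temperature (pH 7.2 imidazole buffer) was detected by coupled luciferase luminescence. Values were normalized to uninhibited and no-enzyme wells.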
# An asterisk follows results filed as active; ? = inconclusive; · = no result given; [ ] = another dose, or the depositor's remark. Sampled rows, rich in hits. Any-hit rate of the full collection: about 0.81%. Unless noted, the call rests on the fitted dose curve; in most records, active means well fitted curve in the direction sought with a large enough effect; inconclusive means small, poorly fitted or top-dose-only effect, or another doubt; inactive means no such curve, though single readings can be large; an effect the other way counts as inactive or inconclusive. Potency means the concentration at half of the fitted maximal effect.
SMILES,SARS PLP yeast,Tb PYK inh,AMA1-RON2 inh,RE007 growth inh,LmPK inhibitor
CCCCCCCCCCCCCCC(O)C[N+](C)(CCO)CCO (configuration not stated),·,-1%,11%,32µM*,·
COc1cc2c(c(OC)c1OC)-c1c(cc3c(c1OC)OCO3)CC(C)C(C)(O)C2 (configuration not stated),·,1%,·,·,·
CC(=O)OC1CCC2(C)C(=CCC3C2CCC2(C)C(C(C)=O)CCC32)C1 (configuration not stated),·,2%,·,·,·
O=C(CO/N=C/c1ccc(OC(F)F)cc1)N1CCc2ccccc21,-21%,-5%,2%,5%,2%
O=c1c2ccccc2sn1-c1ccc(Cl)cc1,·,32µM*,10%,8.9µM*,·
Cc1ccc2nc(-c3ccc(N4C(=O)CC(N5CCN(CCO)CC5)C4=O)cc3)sc2c1 (configuration not stated),-23%,1%,4%,32µM*,-1%
[NH-]CCC([O-])=NC(Cc1cnc[nH]1)C(=O)[O-].[Zn+2] (configuration not stated),·,2%,·,·,·
Brc1ccc(CNc2cc3c(cc2Br)OCCO3)cc1,-17%,0%,13µM*,-16%,-6%
Cc1ccc(C(=O)NCc2ccc3c(c2)OCO3)o1,1%,-2%,7%,7%,-2%
O=C1C(C2=C(O)c3ccccc3C2=O)=Nc2ccccc21,-15%,?,-17%,?,18µM*
COc1ccc(S(=O)(=O)N2CCC(C(=O)NCc3cccnc3)CC2)cc1OC,4%,4%,-14%,-1%,-3%
Cc1cccc(C)c1N(CCCc1cccnc1)C(=O)[C@@H](C)N,·,-4%,·,·,·
Cc1c2cc(O)c(=O)cc-2oc2cc(O)c(O)cc12,?,-27%,·,?,?
Cc1cccc(C(=O)NC(=S)NNC(=O)c2ccccc2Cl)c1,-42%,-29%,47%,-46%,0%
COC(=O)c1cc2c(-c3ccccc3)cc3ccccn3c-2c1C(=O)OC,3%,?,18µM*,-9%,8%
CCCCn1c(-c2cccs2)nc2nc3ccccc3nc21,-11%,4%,36%,-14%,10%
Cc1ccc(S(=O)(=O)NCC23C=CC(O2)C2C(=O)N(c4ccccc4)C(=O)C23)cc1 (configuration not stated),-29%,-17%,12%,8.9µM*,10%
CCC(=O)N1N=C(c2ccc(Cl)cc2)CC1c1ccco1 (configuration not stated),0%,-2%,-12%,-2%,2%
COc1ccc(C(=O)Nc2ccc(NC(C)=O)cc2)cc1S(=O)(=O)N1CCCCC1C (configuration not stated),-1%,0%,-10%,11%,·
COc1cc(OC)c(OC)cc1/C=N/N(C)c1ccccc1,-5%,-2%,32µM*,?,4%
CC(C)(C)C(=O)OCC(=O)C1CCC2C3CCC4=CC(=O)CCC4(C)C3CCC12C (configuration not stated),·,-8%,·,·,·
O=c1c2ccccc2cnn1Cc1n[nH]c(=S)n1-c1ccc(F)c(Cl)c1,-1%,?,84%,-8%,2%
Cc1cccc2nc(=S)n(C(=O)c3ccco3)n12,-8%,-20%,11%,-22%,13µM*
CC(=O)c1ccc(S(=O)(=O)N2CCN(c3nn(C)c(=O)n(C)c3=O)CC2)cc1,0%,-3%,-18%,-13%,·
Oc1ccc(Nc2ccc3ccccc3c2)cc1,·,-16%,14µM*,?,·
SMILES,SARS PLP yeast,Tb PYK inh,AMA1-RON2 inh,RE007 growth inh,LmPK inhibitor
O=C(CCCCCCCC(=O)c1ccccc1)c1ccccc1,1%,5%,44%,20%,-1%
COc1ccc(-c2n[nH]c(=S)n2C2CCCCC2)cc1,1%,?,122%,18%,4.5µM*
CN1[C@@H]2CC[C@@H]1CC(OC(=O)[C@H](CO)c1ccccc1)C2 (some centres not stated),·,1%,·,·,·
Cc1cccc(NC(=S)NCC23C=CC(O2)C2C(=O)N(c4ccc(Cl)cc4)C(=O)C23)c1 (configuration not stated),-83%,-23%,12%,3.5µM*,-6%
CCc1sc(C(=O)N2CCc3ccccc32)cc1C,-20%,-10%,-2%,-25%,25µM*
C=C(CCC(=O)c1ccccc1)C(=O)c1ccccc1,-91%,-11%,-8%[2.32 µM],32µM*,-1%
O=C1CC(SCc2nc3ccccc3[nH]2)C(=O)N1c1ccc(Cl)cc1 (configuration not stated),-33%,-7%,90%,16µM*,-1%
Cn1c2nc3ccccc3c-2nc2ccccc21,·,-15%,-9%,-24%,·
CCc1c(C)c(C#N)c2[nH]c3ccccc3n2c1=S,-6%,14µM*,27%,-10%,?
O=c1c2ccc(F)cc2sn1-c1ccccc1,·,10µM*,-3%,-70%,·
CCOC(=O)N1CCN(CCC(=O)c2ccc(OC)cc2)CC1,-14%,-7%,-11%,28µM*,-1%
CCn1c(-c2nn(C)cc2Cl)n[nH]c1=S,-10%,?,3%,-8%,-4%
Cn1c(NC(=S)Nc2ccccc2)nc2ccccc21,8.9µM*,-21%,-1%[2.32 µM],1%,-6%
CCn1cc(/C=C(\NC(=O)c2cc(OC)c(OC)c(OC)c2)C(=O)NCCCn2ccnc2)c2ccccc21,·,-1%,·,·,·
Oc1cc2c(cc1O)[C@H]1c3ccc(O)c(O)c3OC[C@@]1(O)C2,-2%,5.6µM*,32µM*,-27%,·
CN(C)c1ccc(-c2nc3ccccc3n2C)cc1,-11%,?,-13%,?,13µM*
CCC1=C[C@@H]2CN(C1)Cc1c([nH]c3ccccc13)[C@@](C(=O)OC)(c1cc3c(cc1OC)N(C)[C@@H]1[C@@](O)(C(=O)OC)[C@H](OC(C)=O)[C@]4(CC)C=CCN5CC[C@]31[C@@H]54)C2,·,-13%,·,·,·
COc1ccc(OC)c2c1C(=O)C(Cl)=C(Cl)C2=O,-5%,2.8µM*,-2%,?,-21%
O=C(Nc1ccc(OCc2ccccc2)cc1)Nc1ccccc1C(=O)NCCCN1CCOCC1,-2%,?,-12%,-27%,14µM*
Cc1cc(C(=O)NNC(=S)NC(=O)/C=C/c2ccccc2Cl)n[nH]1,10µM*,-21%,-43%,1%,5%
Cc1cc(C)nc(Nc2ccc(N3CCOCC3)cc2)n1,-1%,-21%,-7%,14%,-11%

# Screening results: PubChem, National Center for Advancing Translational Sciences (NCATS)
